Measurements published in the supplement of paper PMC6411743.
± gives the standard deviation of the averaged measurements. Targets with the largest changes are over-represented here; the source holds about 6,500 in all.

Compound: Nc1ncnc2c1ncn2[C@@H]1O[C@H](COP(=O)(O)OP(=O)(O)OP(=O)(O)O)[C@@H](O)[C@H]1O [adenosine triphosphate]
Test: NP40-soluble protein abundance relative to vehicle (solubility fold change) (ratio); higher = more soluble protein in presence of ATP
Method in brief: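 In three independent experiments, Jurkat crude lysate made by Dounce homogenisation was treated for 10 min at room temperature and then 3 min at 37 °C with eight concentrations ranging from 0.1 to 10 mM. It was then solubilised with 0.8% NP40 plus benzonase for 60 min at 4 °C and ultracentrifuged. The supernatant was TMT-labelled for LC-MS/MS, and each value is the fold change against the detergent-processed vehicle for the same replicate, using vsn-normalised intensities.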

UniProt P42696, sequence (P42696 whole entry): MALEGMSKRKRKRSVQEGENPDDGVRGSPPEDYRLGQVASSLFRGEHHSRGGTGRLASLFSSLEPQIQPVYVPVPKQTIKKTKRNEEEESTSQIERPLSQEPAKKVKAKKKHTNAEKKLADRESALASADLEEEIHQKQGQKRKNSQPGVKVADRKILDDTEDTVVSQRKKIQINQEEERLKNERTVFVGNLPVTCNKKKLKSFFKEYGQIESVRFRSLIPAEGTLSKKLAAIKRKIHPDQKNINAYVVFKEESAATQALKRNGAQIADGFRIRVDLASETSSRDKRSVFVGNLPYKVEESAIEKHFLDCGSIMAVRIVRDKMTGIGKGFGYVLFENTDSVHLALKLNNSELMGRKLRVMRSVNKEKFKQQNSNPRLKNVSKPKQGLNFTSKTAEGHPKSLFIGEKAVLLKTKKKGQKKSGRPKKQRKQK
UniProt P35610, sequence (P35610 whole entry): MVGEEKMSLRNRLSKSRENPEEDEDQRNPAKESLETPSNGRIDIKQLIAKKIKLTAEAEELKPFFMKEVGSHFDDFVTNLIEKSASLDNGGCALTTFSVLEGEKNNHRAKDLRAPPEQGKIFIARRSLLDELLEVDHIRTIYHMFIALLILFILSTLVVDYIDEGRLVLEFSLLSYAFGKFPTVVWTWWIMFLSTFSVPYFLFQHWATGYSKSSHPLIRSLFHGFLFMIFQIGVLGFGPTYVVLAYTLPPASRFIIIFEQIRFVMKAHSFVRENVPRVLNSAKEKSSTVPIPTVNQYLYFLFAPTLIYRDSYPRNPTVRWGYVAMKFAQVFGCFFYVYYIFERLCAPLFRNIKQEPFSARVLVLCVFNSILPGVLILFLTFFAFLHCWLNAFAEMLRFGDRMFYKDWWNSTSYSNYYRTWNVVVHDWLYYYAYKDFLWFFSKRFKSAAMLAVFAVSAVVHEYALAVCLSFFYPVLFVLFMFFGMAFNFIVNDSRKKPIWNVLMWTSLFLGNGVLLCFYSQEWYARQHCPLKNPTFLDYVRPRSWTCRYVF
UniProt Q01826, sequence (Q01826 whole entry): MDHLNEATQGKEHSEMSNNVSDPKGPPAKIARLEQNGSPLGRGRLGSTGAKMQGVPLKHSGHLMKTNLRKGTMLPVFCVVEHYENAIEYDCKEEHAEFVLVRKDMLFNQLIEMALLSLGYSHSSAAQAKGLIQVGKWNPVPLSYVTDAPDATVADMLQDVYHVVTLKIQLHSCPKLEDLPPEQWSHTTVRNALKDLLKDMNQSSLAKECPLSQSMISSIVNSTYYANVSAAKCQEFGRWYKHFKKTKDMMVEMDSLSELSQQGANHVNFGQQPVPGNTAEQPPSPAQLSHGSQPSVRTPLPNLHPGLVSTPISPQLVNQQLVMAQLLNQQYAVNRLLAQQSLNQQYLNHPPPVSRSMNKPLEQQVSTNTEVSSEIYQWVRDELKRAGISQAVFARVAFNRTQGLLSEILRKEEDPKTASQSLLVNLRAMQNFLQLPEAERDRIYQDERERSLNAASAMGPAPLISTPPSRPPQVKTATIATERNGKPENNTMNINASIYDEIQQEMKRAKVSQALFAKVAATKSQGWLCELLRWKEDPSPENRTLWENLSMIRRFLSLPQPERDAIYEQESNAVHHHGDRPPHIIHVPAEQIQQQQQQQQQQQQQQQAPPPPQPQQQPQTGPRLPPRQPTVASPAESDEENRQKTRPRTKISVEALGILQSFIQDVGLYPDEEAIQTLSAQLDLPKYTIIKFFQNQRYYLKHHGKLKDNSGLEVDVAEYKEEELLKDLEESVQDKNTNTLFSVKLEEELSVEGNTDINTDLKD

Target	NP40-soluble protein abundance (concentration: 1mM)	NP40-soluble protein abundance (concentration: 2mM)	NP40-soluble protein abundance (concentration: 4mM)	NP40-soluble protein abundance (concentration: 6mM)	NP40-soluble protein abundance (concentration: 8mM)	NP40-soluble protein abundance (concentration: 10mM)
UniProt Q01826|Q01826-2	0.952 ± 0.051	0.96 ± 0.023	0.919 ± 0.039	0.96 ± 0.031	0.928 ± 0.02	0.922 ± 0.011
SOAT1 (UniProt P35610)	1.02 ± 0.042	1 ± 0.028	0.999 ± 0.055	0.97 ± 0.029	1.03 ± 0.019	0.971 ± 0.041
RBM34 (UniProt P42696)	1.16 ± 0.026	1.21 ± 0.059	1.4 ± 0.097	1.57 ± 0.1	1.7 ± 0.18	1.85 ± 0.21
